From ChEMBL document CHEMBL3988442, “University of Dundee, Small-Polar-MMV Screening Library” (2021)
For some assays here: Measured potencies and affinities stand elsewhere.

Experiments:
Design in all cases: scale not given: direction of the effect not stated beside the values
[1] = target: Protein translocase subunit SecA (Escherichia coli (strain K12)) (UniProt P10408); test: Assay to Identify E. coli SecA ATPase Inhibitors; format: functional; details: 30 µM
[2] = target: T1, Ubiquitin-activating enzyme e1, putative (Leishmania donovani (strain BPK282A1)) (UniProt E9BSI1); test: Leishmania donovani Ubiquitin Activating Enzyme (LdE1); format: functional; details: 30 µM
T1 sequence (whole entry): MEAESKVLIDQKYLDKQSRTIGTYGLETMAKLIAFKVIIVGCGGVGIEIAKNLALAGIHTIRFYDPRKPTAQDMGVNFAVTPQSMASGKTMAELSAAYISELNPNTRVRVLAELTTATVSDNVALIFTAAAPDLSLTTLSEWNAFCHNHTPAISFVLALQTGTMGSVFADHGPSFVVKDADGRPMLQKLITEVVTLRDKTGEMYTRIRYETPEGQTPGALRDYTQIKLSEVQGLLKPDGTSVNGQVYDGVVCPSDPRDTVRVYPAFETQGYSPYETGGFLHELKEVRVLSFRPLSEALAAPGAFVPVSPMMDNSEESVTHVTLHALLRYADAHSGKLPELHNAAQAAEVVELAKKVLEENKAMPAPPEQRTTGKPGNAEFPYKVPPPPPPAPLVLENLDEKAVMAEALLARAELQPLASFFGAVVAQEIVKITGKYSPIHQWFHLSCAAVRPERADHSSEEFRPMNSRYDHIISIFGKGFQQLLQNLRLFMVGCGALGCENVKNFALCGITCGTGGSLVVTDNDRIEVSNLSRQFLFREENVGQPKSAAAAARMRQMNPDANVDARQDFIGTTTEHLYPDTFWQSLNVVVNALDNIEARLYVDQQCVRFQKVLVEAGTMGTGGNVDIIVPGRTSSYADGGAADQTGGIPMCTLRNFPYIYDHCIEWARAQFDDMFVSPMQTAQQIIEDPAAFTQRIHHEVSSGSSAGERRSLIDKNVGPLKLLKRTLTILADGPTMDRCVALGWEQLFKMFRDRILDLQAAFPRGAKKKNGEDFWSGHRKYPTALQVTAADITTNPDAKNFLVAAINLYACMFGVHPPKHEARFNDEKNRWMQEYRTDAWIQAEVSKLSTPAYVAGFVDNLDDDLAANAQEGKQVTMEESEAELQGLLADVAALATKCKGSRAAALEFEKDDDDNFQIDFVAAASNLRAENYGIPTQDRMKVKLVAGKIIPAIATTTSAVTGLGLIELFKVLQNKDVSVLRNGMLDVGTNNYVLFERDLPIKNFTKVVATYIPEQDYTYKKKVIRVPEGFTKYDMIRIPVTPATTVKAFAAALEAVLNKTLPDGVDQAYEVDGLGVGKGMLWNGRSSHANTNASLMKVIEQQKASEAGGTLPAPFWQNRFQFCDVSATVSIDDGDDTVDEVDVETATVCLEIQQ

[3] = target: Sialic acid-binding Ig-like lectin 9 (Homo sapiens) (UniProt Q9Y336); test: Hs-Siglec9 ALPHAscreen SOP 20170721; details: 10 µM
Trypanosoma cruzi = test: Trypanosoma cruzi phosphomannomutase and mannose-1-phosphate guanylyltransferase assay; format: functional; details: 10 µM
[4] = target: T2, Arginase-2, mitochondrial (Homo sapiens) (UniProt P78540); test: in vitro enzyme assay to detect the production of urea directly proportional to the activity of Arginase II; format: functional; details: 33.3 µM; further: in the data most compounds retested in dose-response had high values
T2 sequence (whole entry): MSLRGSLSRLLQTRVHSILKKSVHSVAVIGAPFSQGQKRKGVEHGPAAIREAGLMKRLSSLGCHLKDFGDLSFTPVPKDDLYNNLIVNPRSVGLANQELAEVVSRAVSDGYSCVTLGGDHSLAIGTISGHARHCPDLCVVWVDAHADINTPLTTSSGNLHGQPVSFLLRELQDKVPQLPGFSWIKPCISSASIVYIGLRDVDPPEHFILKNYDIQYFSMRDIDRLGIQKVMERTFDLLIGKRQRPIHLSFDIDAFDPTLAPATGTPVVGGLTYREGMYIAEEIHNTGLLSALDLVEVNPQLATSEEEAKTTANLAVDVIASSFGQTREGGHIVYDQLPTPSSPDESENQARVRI

[5] = target: T3, Proteasome subunit beta (Trypanosoma cruzi) (UniProt O96673); test: Trypanosoma cruzi proteasome chymotrypsin-like activity (TcProtChymo) assay.; further: in the data most compounds retested in dose-response had high values; format: functional; details: 9.37 µM
T3 sequence (whole entry): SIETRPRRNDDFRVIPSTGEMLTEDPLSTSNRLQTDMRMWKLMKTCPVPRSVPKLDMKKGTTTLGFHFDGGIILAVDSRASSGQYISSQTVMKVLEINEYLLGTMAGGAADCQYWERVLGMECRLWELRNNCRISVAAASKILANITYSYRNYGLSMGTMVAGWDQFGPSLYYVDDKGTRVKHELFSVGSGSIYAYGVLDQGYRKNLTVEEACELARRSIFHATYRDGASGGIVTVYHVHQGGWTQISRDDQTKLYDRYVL

Homo sapiens = organism: Homo sapiens; test: To identify inhibition of the IFN signalling (Jak-Stat) pathway via expression of an eGFP reporter gene under the control of an IFN-stimulated response element (ISRE) containing MxA promoter.; format: functional; details: 30 µM
[6] = target: T4, Tyrosyl-tRNA synthetase, putative (Trypanosoma cruzi (strain CL Brener)) (UniProt Q4DSP6); test: Trypanosoma cruzi tyrosyl tRNA synthetase (TcYRS) _High Tyrosine SOP; format: functional; details: 30 µM; further: in the data most compounds retested in dose-response had high values
T4 sequence (whole entry): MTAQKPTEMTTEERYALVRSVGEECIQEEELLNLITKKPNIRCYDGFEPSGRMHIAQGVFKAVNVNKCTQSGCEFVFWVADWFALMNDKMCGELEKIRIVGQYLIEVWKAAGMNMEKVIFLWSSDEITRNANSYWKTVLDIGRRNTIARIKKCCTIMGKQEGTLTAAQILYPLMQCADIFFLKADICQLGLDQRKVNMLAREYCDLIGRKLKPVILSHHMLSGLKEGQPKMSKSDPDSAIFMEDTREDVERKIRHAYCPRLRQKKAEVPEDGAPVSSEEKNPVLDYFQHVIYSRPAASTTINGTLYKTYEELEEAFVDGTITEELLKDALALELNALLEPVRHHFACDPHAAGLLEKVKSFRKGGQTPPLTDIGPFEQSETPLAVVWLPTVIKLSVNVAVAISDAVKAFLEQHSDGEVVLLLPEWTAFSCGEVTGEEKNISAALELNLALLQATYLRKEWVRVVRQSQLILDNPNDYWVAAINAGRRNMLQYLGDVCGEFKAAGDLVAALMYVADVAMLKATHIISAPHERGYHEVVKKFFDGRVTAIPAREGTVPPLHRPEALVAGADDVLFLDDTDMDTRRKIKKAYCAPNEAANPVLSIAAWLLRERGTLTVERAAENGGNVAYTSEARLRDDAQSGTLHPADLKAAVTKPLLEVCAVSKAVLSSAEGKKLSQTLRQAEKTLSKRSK

[7] = target: T4, Tyrosyl-tRNA synthetase, putative (Trypanosoma cruzi (strain CL Brener)); test: Trypanosoma cruzi tyrosyl tRNA synthetase (TcYRS) SOP; format: functional; details: 30 µM
[8] = target: Chromo domain-containing protein 1 (Saccharomyces cerevisiae (strain ATCC 204508 / S288c) (Baker's yeast)) (UniProt P32657); test: ScCHD-1 Enzyme Inhibition Assay; format: functional; details: 30 µM; further: in the data most compounds retested in dose-response had high values
Chain of Chromo domain-containing protein 1 (Saccharomyces cerevisiae (strain ATCC 204508 / S288c) (Baker's yeast)) (P32657 whole entry, the tested form may be a part): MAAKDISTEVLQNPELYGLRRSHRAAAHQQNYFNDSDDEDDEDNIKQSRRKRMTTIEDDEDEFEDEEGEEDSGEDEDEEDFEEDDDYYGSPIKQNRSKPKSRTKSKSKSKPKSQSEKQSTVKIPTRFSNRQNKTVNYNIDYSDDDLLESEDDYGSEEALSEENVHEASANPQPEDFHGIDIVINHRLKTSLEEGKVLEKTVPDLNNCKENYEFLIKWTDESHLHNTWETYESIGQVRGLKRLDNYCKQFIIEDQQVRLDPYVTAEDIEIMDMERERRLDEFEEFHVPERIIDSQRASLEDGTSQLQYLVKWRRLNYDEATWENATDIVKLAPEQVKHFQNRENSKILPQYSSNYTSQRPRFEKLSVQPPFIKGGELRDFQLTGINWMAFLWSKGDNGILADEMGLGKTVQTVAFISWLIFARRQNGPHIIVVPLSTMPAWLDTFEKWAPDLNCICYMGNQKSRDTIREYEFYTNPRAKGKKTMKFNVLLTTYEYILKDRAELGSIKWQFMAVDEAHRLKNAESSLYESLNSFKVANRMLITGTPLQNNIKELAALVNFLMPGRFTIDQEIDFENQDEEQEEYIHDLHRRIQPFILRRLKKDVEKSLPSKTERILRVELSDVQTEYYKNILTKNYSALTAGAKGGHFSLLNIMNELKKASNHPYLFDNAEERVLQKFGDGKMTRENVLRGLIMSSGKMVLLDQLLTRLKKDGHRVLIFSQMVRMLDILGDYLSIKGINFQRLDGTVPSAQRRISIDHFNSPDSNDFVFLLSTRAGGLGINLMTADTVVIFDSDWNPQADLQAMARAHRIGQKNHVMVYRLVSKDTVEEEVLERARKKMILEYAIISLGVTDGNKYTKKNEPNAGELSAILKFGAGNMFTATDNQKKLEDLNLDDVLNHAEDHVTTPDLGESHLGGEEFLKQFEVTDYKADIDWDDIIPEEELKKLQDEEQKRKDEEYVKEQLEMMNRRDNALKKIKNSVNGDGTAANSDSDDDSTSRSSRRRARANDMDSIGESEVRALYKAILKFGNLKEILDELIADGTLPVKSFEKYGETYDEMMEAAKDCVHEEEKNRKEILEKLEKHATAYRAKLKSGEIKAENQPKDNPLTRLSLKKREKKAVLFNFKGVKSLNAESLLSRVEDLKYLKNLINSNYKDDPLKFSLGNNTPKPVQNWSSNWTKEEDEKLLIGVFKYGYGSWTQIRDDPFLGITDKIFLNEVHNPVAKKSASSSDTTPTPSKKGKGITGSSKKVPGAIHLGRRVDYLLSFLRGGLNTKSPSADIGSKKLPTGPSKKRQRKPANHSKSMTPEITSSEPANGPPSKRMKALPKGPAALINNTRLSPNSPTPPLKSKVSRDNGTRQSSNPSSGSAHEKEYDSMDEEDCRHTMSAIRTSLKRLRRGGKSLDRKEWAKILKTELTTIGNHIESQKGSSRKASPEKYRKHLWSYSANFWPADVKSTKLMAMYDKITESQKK

Chain of Protein translocase subunit SecA (Escherichia coli (strain K12)) (P10408 whole entry): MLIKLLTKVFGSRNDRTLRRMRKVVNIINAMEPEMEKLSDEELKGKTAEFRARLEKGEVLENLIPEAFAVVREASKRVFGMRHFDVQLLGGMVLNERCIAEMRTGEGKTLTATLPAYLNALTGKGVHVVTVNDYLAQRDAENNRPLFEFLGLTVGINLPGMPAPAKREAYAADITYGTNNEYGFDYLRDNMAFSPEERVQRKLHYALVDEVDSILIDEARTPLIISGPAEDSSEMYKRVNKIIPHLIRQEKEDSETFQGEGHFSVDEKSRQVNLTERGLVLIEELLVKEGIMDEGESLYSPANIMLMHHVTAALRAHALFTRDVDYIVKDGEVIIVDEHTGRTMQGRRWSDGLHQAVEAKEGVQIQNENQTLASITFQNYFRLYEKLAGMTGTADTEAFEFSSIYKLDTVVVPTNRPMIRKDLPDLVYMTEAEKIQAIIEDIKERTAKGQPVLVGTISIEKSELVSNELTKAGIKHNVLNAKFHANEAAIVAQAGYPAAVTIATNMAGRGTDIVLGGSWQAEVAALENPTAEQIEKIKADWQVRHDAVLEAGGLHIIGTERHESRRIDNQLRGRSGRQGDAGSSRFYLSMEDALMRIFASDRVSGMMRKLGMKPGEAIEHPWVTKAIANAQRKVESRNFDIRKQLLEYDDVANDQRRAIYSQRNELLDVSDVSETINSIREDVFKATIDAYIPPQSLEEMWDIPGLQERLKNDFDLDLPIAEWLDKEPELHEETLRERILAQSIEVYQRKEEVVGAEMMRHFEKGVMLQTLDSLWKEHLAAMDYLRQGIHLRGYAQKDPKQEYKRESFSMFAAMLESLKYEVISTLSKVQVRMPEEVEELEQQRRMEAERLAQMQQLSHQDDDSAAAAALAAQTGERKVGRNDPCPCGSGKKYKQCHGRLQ
Chain of Sialic acid-binding Ig-like lectin 9 (Homo sapiens) (Q9Y336 whole entry): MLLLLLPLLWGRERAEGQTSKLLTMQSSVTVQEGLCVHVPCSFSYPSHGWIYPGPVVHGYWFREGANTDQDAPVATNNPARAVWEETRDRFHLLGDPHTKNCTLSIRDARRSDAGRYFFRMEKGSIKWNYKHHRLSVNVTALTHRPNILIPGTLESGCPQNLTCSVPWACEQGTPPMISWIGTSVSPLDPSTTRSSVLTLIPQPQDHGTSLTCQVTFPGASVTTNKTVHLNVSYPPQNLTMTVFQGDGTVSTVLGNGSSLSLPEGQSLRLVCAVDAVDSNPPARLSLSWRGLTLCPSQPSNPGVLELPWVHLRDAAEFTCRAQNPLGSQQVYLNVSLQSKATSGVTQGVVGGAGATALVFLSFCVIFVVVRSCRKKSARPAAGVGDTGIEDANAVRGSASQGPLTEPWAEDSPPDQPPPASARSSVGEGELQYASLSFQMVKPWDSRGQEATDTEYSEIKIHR

| Structure (SMILES) | Percent Effect [1] [%] | Percent Effect [2] [%] | Percent Effect [3] [%] | Percent Effect (Trypanosoma cruzi) [%] | Percent Effect [4] [%] | Percent Effect [5] [%] | Percent Effect (Homo sapiens) [%] | Percent Effect [6] [%] | Percent Effect [7] [%] | Percent Effect [8] [%] |
| --- | --- | --- | --- | --- | --- | --- | --- | --- | --- | --- |
| Cc1nc(COc2ccc(CNCC3CN(C)CCO3)cc2)cs1 (stereo not given) | -3.51 | 2.6 | 0.562 | -3.73 | 3.07 | 3.16 | 18.8 | -0.98 | -2.35 | -1.69 |
| c1cnn(Cc2nnc3n2CCCN(CC2CCOCC2)C3)c1 | -8.53 | 1.3 | -2.75 | -3.02 | -2.83 | 3.62 | 1.85 | -0.526 | 5.13 | 2.31 |
| CC(NC(=O)NCCCn1cncn1)c1ccccc1Cl (stereo not given) | 0.672 | 10.7 | -2.84 | -7.63 | 3.99 | 7.72 | 13.4 | 3.68 | 12.8 | -11 |
| CCOc1ncccc1CNC(=O)Nc1ccc(N(C)C)nc1 | -5.71 | 2.6 | -6.42 | -9.89 | -2.66 | 15.3 | 13.9 | 0.98 | 4.71 | -9.6 |
| CC(C)(C)c1nnc(CN2CCOC(Cn3cncn3)C2)o1 (stereo not given) | -3.4 | 17.9 | 1.77 | 9.67 | -6.56 | 4.18 | 8.6 | 4.31 | 18.1 | -4.15 |
| Cc1ccc(Cl)cc1N1CCC(CNC(=O)CCn2ccnn2)C1 (stereo not given) | -2.11 | 12.8 | -5.81 | -2.35 | 8.61 | 15.8 | 24.6 | 5.26 | 18.1 | 0.402 |
| CCc1n[nH]c(C2CN(C(=O)c3nc(C)ncc3Cl)CCO2)n1 (stereo not given) | -2.86 | 7.79 | 9.79 | -2.24 | 1.43 | -0.351 | 2.84 | 2.94 | 7.06 | 2.12 |
| O=C1CCC(C(=O)NCc2nn(-c3ccccc3)c3c2CCC3)CN1 (stereo not given) | -6.78 | 5.13 | -2.63 | -2.16 | -2.46 | 1.96 | 22 | 1.44 | 6.02 | 0.942 |
| COc1ccccc1OCC(=O)NS(=O)(=O)c1ccc(C)s1 | -1.64 | 5.2 | 0.674 | -0.746 | 7.58 | 6.49 | 5.05 | 0.98 | 16.5 | -3.45 |
| CS(=O)(=O)NCC1CCCN(C(=O)c2ccc(Cl)o2)C1 (stereo not given) | 1.32 | 7.79 | -4.36 | -0.746 | 7.58 | 14.6 | -11.3 | 4.9 | 18.8 | -10 |
| COCc1nc(C(=O)NS(=O)(=O)c2ccc(C)cc2C)cs1 | -3.05 | 0 | 4.98 | 1.97 | 4.1 | -6.23 | -17.6 | 2.39 | 1.21 | -0.274 |
| CCOc1ncccc1NC(=O)NC1CCN(S(C)(=O)=O)CC1 | -4.68 | 2.6 | -7.28 | -6.34 | -6.76 | 8.25 | 25.1 | 0.98 | 4.71 | -11.6 |
| O=C(CSc1ccc(F)c(F)c1)NS(=O)(=O)c1ccc2c(c1)OCCO2 | -1.98 | 2.56 | -9.59 | 0.282 | 1.23 | 3.16 | 12.6 | -4.31 | 8.43 | -1.38 |
| CC(C)n1ccnc1C1CCN(C(=O)c2cc[nH]n2)CC1 | -1.49 | 8.11 | 10.9 | 5.53 | 14.3 | 13.2 | 31.6 | 7.98 | 19.5 | -4.41 |
| O=C1CCCc2nccc(-c3ccccc3)c21 | 3.95 | 22.7 | -10 | 2.56 | 0.443 | 27.1 | 9.37 | 3.17 | -45 | -16.7 |
| CC(=O)N1CCCn2nc(CNS(=O)(=O)c3cc(C)cs3)cc2C1 | -6.27 | 2.7 | -0.0396 | -2.42 | 4.54 | 4.11 | 0.293 | 4.79 | 7.32 | 3.74 |
| O=C(NCc1nn(-c2ccccc2)c2c1CCC2)N1CCSCC1 | -6.8 | -2.56 | -13.1 | 12.7 | -1.64 | 7.25 | 15.5 | 2.39 | 13.2 | -7.59 |
| Cc1nn(C)cc1-c1cc(C(F)(F)F)c2c(C)nn(CC(=O)O)c2n1 | 0.552 | 14.7 | -7.53 | -2.56 | -0.885 | 7.72 | 24.1 | -1.06 | 0 | -17.3 |
| CCn1cc(S(=O)(=O)N(C)Cc2c(Br)cnn2CC)c(C)n1 | 8.78 | 12 | -0.969 | -3.55 | 3.54 | 16.6 | 20.6 | 3.17 | 7.5 | -17.9 |
| Cc1cc(C)n(CC2CCCCN2CCCS(N)(=O)=O)n1 (stereo not given) | 1.22 | 18.7 | -2.13 | -2.01 | 4.88 | 12.8 | 8.38 | -0.526 | 7.69 | -8.39 |
| CN1CCC/C1=N\S(=O)(=O)c1ccc(NC(=O)c2ccc(F)cc2)cc1 | 1.02 | 26 | 3.66 | 6.34 | 28.5 | 9.82 | 14.2 | 5.88 | 28.2 | -9.94 |
| CN1CCCN(c2nccc(-c3c[nH]nc3C3CCCCC3)n2)CC1 | 2.25 | 8 | -4.76 | -6.22 | 1.33 | 24 | 23 | 0.526 | 2.56 | -14.2 |
| CSc1ccc(Cl)c(C(=O)N2CCCC(CNS(C)(=O)=O)C2)c1 (stereo not given) | 0.802 | 26 | -6.07 | 1.12 | -14.6 | 18.2 | 13 | 1.96 | 28.2 | -11.3 |
